Reference: PubChem BioAssay AID2551 (National Center for Advancing Translational Sciences (NCATS), 2010)
Values joined by “and” are separate entries in the source; they are usually repeats but may differ in a detail not shown here. Identical values can stand only once. Among all 310,000 compounds or so, about 17,000 (5.5%) were called active. About 11% were inconclusive and are not listed. Calls come from the whole dose curve; as a rule, active = well fitted inhibition curve with a large enough effect; inconclusive = small, poorly fitted or top-dose-only effect, or effect the other way; inactive = no such curve, though single readings can be large or run the other way. What follows is part of a selection rich in actives, with near analogues and random picks from the rest. Entries that show only a call come without a potency.

Molecular target: Nuclear receptor ROR-gamma (Mus musculus) (UniProt P51450)
Assay: qHTS for inhibitors of ROR gamma transcriptional activity; note: nearly all actives have a fitted effect of over 60% in size
Conditions: Drosophila S2 Gal4-RORgamma UAS-luciferase reporter, 20 h; series mostly up to 53.6 µM
In short: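 In this cell-based reporter format, copper sulfate (700 uM final) drives Gal4–ROR gamma fusion expression from a metallothionein promoter in Drosophila Schneider cells; compounds preincubated 1 hr, reporter read after 20 hr at ambient temperature.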
Potency is the fitted concentration of half-maximal effect.

Chain of Nuclear receptor ROR-gamma (Mus musculus) (P51450 whole entry, looked up): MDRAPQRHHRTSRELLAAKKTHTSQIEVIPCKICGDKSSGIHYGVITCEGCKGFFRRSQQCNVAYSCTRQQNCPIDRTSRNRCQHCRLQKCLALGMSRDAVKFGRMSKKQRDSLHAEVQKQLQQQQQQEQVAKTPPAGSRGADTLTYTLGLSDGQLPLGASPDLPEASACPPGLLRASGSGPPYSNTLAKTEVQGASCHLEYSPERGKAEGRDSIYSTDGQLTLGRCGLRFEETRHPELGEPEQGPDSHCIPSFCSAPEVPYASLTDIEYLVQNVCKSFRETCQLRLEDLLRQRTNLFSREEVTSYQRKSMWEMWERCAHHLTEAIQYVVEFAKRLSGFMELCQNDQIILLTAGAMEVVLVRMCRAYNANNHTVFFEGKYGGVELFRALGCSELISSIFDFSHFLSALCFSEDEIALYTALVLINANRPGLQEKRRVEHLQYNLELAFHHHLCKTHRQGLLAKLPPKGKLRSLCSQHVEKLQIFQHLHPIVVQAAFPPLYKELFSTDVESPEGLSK

SMILES | Potency | activity change, negative = inhibition
O=C(N/N=C/c1ccc(Br)o1)c1cncc(Br)c1 | 5.62 µM (active) | 
Cc1[nH]c(C)c(S(=O)(=O)N2CCC(C)CC2)c1C(=O)N1CCCC1 | inactive | 
CN=C1S/C(=C\c2c(OC)cc(OC)cc2OC)C(=O)N1C | inactive | 
COc1ccc(CN(C)C(=O)Cc2c[nH]c3ccccc23)c(OC)c1OC | inactive | 
O=C(O)C[C@@H]1NC(=O)[C@H](Cc2ccccc2)NC1=O | inactive | 
COC(=O)c1ccc(COC(=O)c2cnc(Cl)c(Cl)c2)cc1 | inactive | 
Cc1nc2ccc(NC(=S)N3CCC(C)CC3)cc2nc1C | inactive | 
COc1ccc(OC)c(C(=O)CSc2nnc(-c3cccs3)o2)c1 | 7.08 µM (active) | 
Cc1ccc(C2SCC(=O)N2c2ccccc2)cc1 (centres undefined) | inactive | 
Nc1[nH]c(=S)nc2nc(-c3ccccc3)c(-c3ccccc3)nc12 | 3.98 µM (active) | 
Cc1ccc(N(NC(=O)C(C)(C)O)C(=O)c2ccccc2)cc1C | inactive | 
CCOC(=O)C1CCN(Cc2nnc(-c3cccc(Br)c3)o2)CC1 | inactive | 
CCOc1cc(NC(=O)Nc2ccccc2)c(OCC)cc1NC(=O)CC | inactive | 
Cc1c(NC(=O)c2cccnc2)c(=O)n(-c2ccccc2)n1C | inactive | 
CCOc1cc(NC(=O)c2ccccn2)c(OCC)cc1NC(=O)c1ccc(OC)cc1 | inactive | 
CCNc1ncc2ncc(=O)n(CCc3ccccc3)c2n1 | inactive | 
COCC1CCN(C(=O)c2ccc3oc(Cc4ccccc4)nc3c2)C1 (centres undefined) | inactive | 
CCC(CC)COC(=O)C1=C(C)NC(=O)NC1c1ccc([N+](=O)[O-])cc1 (centres undefined) |  | -0.183% [at 1.91 µM] (inactive)
Cc1ccc(-c2cc(C(=O)N/N=C/C=C/c3ccccc3)n[nH]2)o1 | 7.08 µM (active) | 
O=C(COC(=O)c1ccc(F)cc1)NCCCc1ccccc1 | inactive | 
CCn1cc(/C=C(\NC(=O)c2cc(OC)c(OC)c(OC)c2)C(=O)N2CCN(C)CC2)c2ccccc21 | inactive | 
COCCOC1CCN(C(=O)c2ccc(OC)c(OC3CCN(C(C)C)CC3)c2)CC1 | inactive | 

SMILES | Potency | activity change, negative = inhibition
CC(C)C(C)NC(=O)COc1nc2ccccc2nc1N(C)C1CCCCC1 (centres undefined) | inactive | 
O=C1c2cccc3c([N+](=O)[O-])ccc(c23)C(=O)N1CC1CCCO1 (centres undefined) | 15.8 µM (active) | 
CC(NC(=S)Nc1ccc(S(N)(=O)=O)cc1)c1ccc2c(c1)OCO2 (centres undefined) | inactive | 
O=C(NCC(=O)N(c1ccccc1)C(C(=O)NCC1CCCO1)c1ccccc1)c1cccs1 (centres undefined) | inactive | 
CC(=O)N1CCN(c2cccc(C)c2C)CC1 | inactive | 
CCc1ccc(N2CC(C(=O)Nc3ccc(S(=O)(=O)Nc4nccs4)cc3)CC2=O)cc1 (centres undefined) | inactive | 
CCOc1ccc(CC(=O)NC2CCN(Cc3ccccc3)CC2)cc1 |  | 11.1% [at 1.91 µM] (inactive)
O=C(Nc1ccncc1)c1ccc(Cl)c([N+](=O)[O-])c1 | inactive | 
O=C(NC1CCCC1)C(c1ccco1)N(C(=O)c1ccco1)c1ccc(F)cc1 (centres undefined) | inactive | 
FC(F)(F)c1ccc(-n2cn[nH]c2=S)cc1 | 10 µM (active) | 
Cn1c(CCCOc2ccc(Cl)cc2Cl)n[nH]c1=S | 6.31 µM (active) | 
COc1ccc(C/C(N)=N/OC(=O)c2ccco2)cc1OC | inactive | 
O=C(Cc1ccccc1)N1N=C(c2ccncc2)CC1(O)C(F)(F)F (centres undefined) | 7.08 µM (active) | 
COc1ccccc1-c1nnc(NC(=O)c2cccc(N3C(=O)CCC3=O)c2)o1 | 11.2 µM (active) | 
Cc1[nH]n(-c2ccccc2)c(=O)c1N=Nc1ccccc1C(=O)N1CCCCC1 | inactive | 
Cc1ccc2c(c1)N(S(=O)(=O)c1cc(-c3cc(C)no3)ccc1C)CCO2 | inactive | 
COc1ccc(S(=O)(=O)n2cnc3ccccc32)c(C)c1 | inactive | 
Cc1ccc(-c2nc(CSCC(=O)NC3CCN(Cc4ccccc4)CC3)c(C)o2)cc1 | inactive | 
O=C(c1c(F)cccc1Cl)N1CCN(c2ccccn2)CC1 | inactive | 
Brc1ccc(-c2csc(N/N=C/c3ccc4c(c3)OCO4)n2)cc1 | 10 µM (active) | 
COC(=O)[C@@H](Cc1ccccc1)NC(=O)NCCc1ccccc1 | inactive | 
CC(=O)Nc1cccc(OCC(=O)/C=C2\N(C)c3ccccc3C2(C)C)c1 | 7.08 µM (active) | 

SMILES | Potency | activity change, negative = inhibition
CCCN1C2CCCC1CC(NC(=O)NC13CC4CC(CC(C4)C1)C3)C2 (centres undefined) | inactive | 
CCN1CN(Cc2ccccc2)CNC1=S | 12.6 µM (active) | 
CCC(C(=O)NCCC(C)C)N(Cc1ccccc1Cl)C(=O)c1snc(C(N)=O)c1N (centres undefined) | inactive | 
CCN(CC)CCn1c(=S)[nH]c2ncccc2c1=O | inactive | 
COc1ccc(CC(=O)N2N=C(C)CC2(O)C(F)(F)F)cc1 (centres undefined) | 7.94 µM (active) | 
COc1ccc(/C=C(\C#N)c2c[nH]c3ccccc23)cc1 | inactive | 
Cc1cccc(NC(=O)c2cccnc2Cl)n1 | inactive | 
CCOC(=O)c1ccccc1NC(=O)COC(=O)CCC(=O)N1CCOCC1 | inactive | 
Cc1ccc(C(=O)NC23CC4CC(CC(C4)C2)C3)c(Cl)c1 | inactive | 
COc1ccc(-c2nc(SCC(=O)N3CCCC3)n[nH]2)cc1 | inactive | 
CS(=O)(=O)N(CC(=O)N1CCOCC1)c1cccc(Cl)c1Cl | inactive | 
O=C(O)COc1ccc(/C=N/O)cc1Br | inactive | 
Cc1ccccc1-c1n[nH]c(=S)n1C | 2.82 µM (active) | 
CCCCC(c1nnnn1CS(=O)(=O)c1ccc(C)cc1)N1CCC(C(N)=O)CC1 (centres undefined) | inactive | 
CC(C)Cn1cnc2c1c(=O)n(CC(=O)NN)c(=O)n2Cc1ccccc1 | inactive | 
Cc1c(CCC(=O)N[C@@H](CC(C)C)C(=O)O)c(=O)oc2c(C)c3oc4c(c3cc12)CCCC4 | inactive | 
COC(=O)[C@H](C)NC(=O)Nc1ccc(OC(F)(F)F)cc1 | inactive | 
Cc1ccc(F)c(NC(=O)CCOc2ccccc2C)c1 | inactive | 
Cc1ccc(NC(=O)c2csc3c2CCCC3)cc1 | inactive | 
CC(=O)c1c(N2CCN(c3ccc(F)cc3)CC2)nc(=S)n(-c2ccccc2)c1C | 14.1 µM (active) | 
CC1CN(C(=O)CCC(=O)NCc2cccnc2)c2ccccc2O1 (centres undefined) | inactive | 
COc1cccc(Cn2c(=O)c(C)nc3cnc(Oc4ccccc4)nc32)c1 | inactive | 

SMILES | Potency | activity change, negative = inhibition
CCOC(=O)COn1c(=O)c(-c2ccc(OCC)cc2)[n+]([O-])c2ccccc21 | inactive | 
Cc1cc(O)ccc1-c1cnc2ccccc2n1 | inactive | 
Cn1c(SCC(=O)N2CCCC2)nnc1-c1ccc2c(c1)OCO2 | inactive | 
CC(CCc1ccccc1)NC(=O)c1cnc(Cl)c(Cl)c1 (centres undefined) | inactive | 
COc1ccccc1-c1nnc(SCC(=O)N2CC(C)CC(C)C2)o1 (centres undefined) | inactive | 
O=C(CCNS(=O)(=O)c1cccs1)N1CCN(c2ccc(F)cc2)CC1 | inactive | 
COc1ccccc1N1CC(C(=O)Nc2nnc(SCC(=O)NCC3CCCO3)s2)CC1=O (centres undefined) | inactive | 
COC(=O)c1ccc2c(C(C)(C)O)c(C(C)(C)O)[nH]c2c1 | inactive | 
COc1ccc(C(=O)NC(=S)NNC(=O)c2c(-c3ccccc3)noc2C)cc1 | 6.31 µM (active) | 
Cc1ccc(NC(=S)NC2CCCC2)cc1 | 3.55 µM (active) | 
COc1ccc(/C=C/C(=O)c2ccc(OC)cc2O)cc1 | 8.91 µM (active) and 316 nM (active) | 
COc1ccc(-c2nc3ccccc3n2CCC(C)C)cc1OC | 11.2 µM (active) | 
O=C(NC(Cc1ccccc1)C(=O)O)/C(=C\c1ccccc1)NC(=O)c1ccco1 (centres undefined) | inactive | 
Cc1ccc2[nH]c(=O)c(CN(C)S(=O)(=O)c3cccc4nonc34)cc2c1 | inactive | 
CC1CCCC(C)N1CCCNC(=O)c1cc2c(=O)n(C)c3ccccc3c2n1C (centres undefined) | inactive | 
O=C(O)C1CCCN1S(=O)(=O)c1ccc(Br)cc1 (centres undefined) | inactive | 
C#CCOc1ccccc1/C=C1/C(=O)ON=C1C | inactive | 
COC(=O)c1ccc(S(=O)(=O)N2CCc3ccccc3C2)cc1 | inactive | 
Clc1cccc(CN2COc3c(cc(Cl)c4cccnc34)C2)c1 | 0.562 µM (active) | 
CC1(C)CCCC2=C1CC1C(=O)N(c3ccccc3)C(=O)C1C2 (centres undefined) | inactive | 
C=CCNC(=S)N/N=C/c1ccc(OCc2ccccc2)cc1 | inactive | 
COc1cccc(CNC(=O)C2CCCN(S(=O)(=O)N3CC(C)CC(C)C3)C2)c1 (centres undefined) | inactive | 

SMILES | Potency | activity change, negative = inhibition
O=C(NCc1ccccn1)c1cc(Br)ccc1Cl | inactive | 
COc1ccc(OC)c(-n2c(-c3ccn[nH]3)n[nH]c2=S)c1 | inactive | 
CN1C(=O)c2ccc(C(=O)Nc3ccc(Br)cn3)cc2C1=O | inactive | 
CC(=O)Nc1cccc(NC(=O)c2ccc3c(c2)CCN3S(C)(=O)=O)c1 | inactive | 
Cn1cc(C(=O)c2ccc(Cl)cc2Cl)cc1C(=O)NN | inactive | 
Cc1cccc(C(=O)N2CCCC(Nc3ccc(C(C)C)cc3)C2)n1 (centres undefined) | inactive | 
C=CCn1c(=S)[nH]c2scc(-c3ccco3)c2c1=O | 1.58 µM (active) | 
COc1ccccc1C(=O)N(Cc1ccc(C)o1)C1CCS(=O)(=O)C1 (centres undefined) | inactive | 
O=C(C1CCCN(S(=O)(=O)c2ccc([N+](=O)[O-])cc2)C1)N1CCCCC1 (centres undefined) | inactive | 
COC(=O)/C=C/C(=O)NCc1ccco1 | inactive | 
COc1ccccc1NC(=O)CN(c1ccccc1OC)S(=O)(=O)c1ccccc1 | inactive | 
COc1ccc(C2=Nc3cc(C)ccc3OC2)cc1 | 10 µM (active) | 
NC(=O)Nc1ccccc1C(=O)NCCc1ccccc1 | inactive | 
COc1ccc(OCC(O)CN(C)C(=O)C(C)Oc2ccccc2)cc1 (centres undefined) | inactive | 
COc1ccc(Cc2nnc(N/N=C/c3ccccc3O)[nH]c2=O)cc1OC | 3.98 µM (active) | 
Fc1ccc(NC(=S)N2CCc3[nH]c4ccccc4c3C2)cc1 | inactive | 
Brc1ccccc1/C=N/Nc1nc2ccccc2o1 | 2.51 µM (active) | 
CCOC(=O)CSc1nnc(-c2ccncc2)o1 | inactive | 
Nc1ccccc1N | inactive | 
CSCC[C@H](NC(=O)N1CCn2c1nc1ccccc12)C(=O)NCc1ccc2c(c1)OCO2 | inactive | 
Cc1ccc(S(=O)(=O)c2nc(-c3cccs3)oc2NCc2cccnc2)cc1 | inactive | 
